Test results taken from publication PMC4336329 (PLoS ONE, 2015).
The whole screen tested about 310,000 compounds, of which about 14,000 (4.5%) showed an effect of 50% or more. Effects have a minus sign here. Many of the other results were omitted from the sample, so strong results are more common in it than they were.

molecular target: human ether-à-go-go-related gene (hERG) potassium channel (human, UniProt Q12809); assay: primary screen, population patch clamp on CHO cells stably expressing hERG; higher = less effect of the substance
Sequence (Q12809 whole entry, looked up): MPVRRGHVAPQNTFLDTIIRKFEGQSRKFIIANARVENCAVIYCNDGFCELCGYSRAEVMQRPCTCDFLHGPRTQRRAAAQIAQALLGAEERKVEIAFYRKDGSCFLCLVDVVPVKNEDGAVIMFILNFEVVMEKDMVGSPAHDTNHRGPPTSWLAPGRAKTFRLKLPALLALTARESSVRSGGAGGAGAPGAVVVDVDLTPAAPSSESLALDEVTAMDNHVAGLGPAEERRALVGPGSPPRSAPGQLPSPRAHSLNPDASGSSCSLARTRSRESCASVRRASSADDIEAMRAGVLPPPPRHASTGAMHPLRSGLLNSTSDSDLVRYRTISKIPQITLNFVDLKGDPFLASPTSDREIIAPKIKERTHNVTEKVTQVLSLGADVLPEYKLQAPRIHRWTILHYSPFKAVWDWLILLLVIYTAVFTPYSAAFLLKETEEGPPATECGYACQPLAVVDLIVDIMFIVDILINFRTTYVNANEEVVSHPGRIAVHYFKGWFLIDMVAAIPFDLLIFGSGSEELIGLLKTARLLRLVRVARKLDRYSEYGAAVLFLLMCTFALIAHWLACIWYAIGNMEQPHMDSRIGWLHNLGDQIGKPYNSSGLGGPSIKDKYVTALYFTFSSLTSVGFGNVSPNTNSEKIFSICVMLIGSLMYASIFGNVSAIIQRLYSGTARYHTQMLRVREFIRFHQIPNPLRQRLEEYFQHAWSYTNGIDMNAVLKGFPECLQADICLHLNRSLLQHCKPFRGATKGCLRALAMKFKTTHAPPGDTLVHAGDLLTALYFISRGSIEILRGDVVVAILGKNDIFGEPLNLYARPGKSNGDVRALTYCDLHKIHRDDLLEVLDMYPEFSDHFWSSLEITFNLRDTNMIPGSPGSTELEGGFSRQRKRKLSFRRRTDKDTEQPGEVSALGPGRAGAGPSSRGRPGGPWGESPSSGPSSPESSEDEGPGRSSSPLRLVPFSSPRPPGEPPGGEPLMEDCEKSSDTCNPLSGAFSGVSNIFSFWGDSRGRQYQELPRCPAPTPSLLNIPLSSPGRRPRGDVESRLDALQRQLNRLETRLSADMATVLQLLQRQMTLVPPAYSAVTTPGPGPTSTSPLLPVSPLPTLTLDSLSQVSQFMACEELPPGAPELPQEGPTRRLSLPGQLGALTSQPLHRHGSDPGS
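Further: peak tail current of the secondary pulse compared with the same well before compound.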

SMILES	hERG current change (%, negative = inhibition) at 10uM [%]
COC(=O)C(C)n1cnc2c(nnn2-c2cccc(Cl)c2)c1=O (centres unmarked)	-13.4
Nc1nc(NCCCN2CCOCC2)nc(Nc2ccc(F)cc2)c1[N+](=O)[O-]	-58.6
Cl.O=C(NC1CCN(Cc2ccccc2)CC1)c1cccc(OC(F)F)c1	-74.1
COc1cc(CNc2ccc(N3CCOCC3)cc2)cc(Br)c1OC	-23.4
O=C(COc1cccc(-n2cnnn2)c1)Nc1ccccc1	-26.4
CC(=O)Cn1nnc(-c2ccc(C(F)(F)F)cc2)n1	6.1
CCCCn1c(NCc2ccc(N(C)C)cc2)nc2ccccc21	-43.7
O=C(O)c1ccc(C2SCC(=O)N2Cc2ccccc2)cc1 (centres unmarked)	-0.7
CO/N=C(\C(=O)N[C@@H]1C(=O)N2C(C(=O)[O-])=C(COC(N)=O)CS[C@H]12)c1ccco1.[Na+]	18.9
N#Cc1c2c(c(Nc3ccc(O)cc3)n3c1nc1ccccc13)CCC2	5.51
O=C(CSc1nnc(-c2cccs2)o1)N1CCc2ccccc21	-10.5
CCC(=O)N1CCc2cc(S(=O)(=O)CCC(=O)N3CCN(c4ccc(F)cc4)CC3)ccc21	-2.82
O=C(Cc1ccccc1)N/N=C/c1cc2c(cc1Cl)OCO2	1.85
Cc1nc2ccccn2c1C(=O)NCc1ccc2c(c1)OCO2	-0.471
CCOc1ccc(N/C(SC)=C(/C#N)C(N)=O)cc1	4.98
COc1ccc(/C=C(/NC(=O)c2ccc([N+](=O)[O-])cc2)C(=O)NC(C)(C)C)cc1	-40.8
O=C(C[n+]1cc(-c2ccc(F)cc2)n2c1CCC2)OCc1ccccc1.[Br-]	-11.9
Cc1ccc(C(=O)N/C(=C/c2cccc([N+](=O)[O-])c2)C(=O)NCC2CCCO2)cc1 (centres unmarked)	-68.4
Cn1c2c(c(=O)n(C)c1=O)CN(Cc1ccco1)CN2	4.7
CC(=O)Nc1ccc2c(c1)nc(CN1CCCC1)n2C	-7.28
O=[N+]([O-])c1cc(-c2nnc(Nc3ccccc3)c3ccccc23)ccc1N1CCOCC1	-26.3
O=C(CCC(=O)c1ccc(Oc2ccccc2)cc1)Nc1ccc(Cl)cc1Cl	5.46
COCCNC(=O)c1cc2sccc2n1C	1.67

SMILES	hERG current change (%, negative = inhibition) at 10uM [%]
CNC(=O)/C(C#N)=C/c1ccc(-c2ccc(OC)cc2[N+](=O)[O-])o1	-1.67
O=C(NCCC(=O)N1CCN(c2cccc(Cl)c2)CC1)c1ccc(Br)cc1	-55
Cc1cc(=O)oc(C)c1C(=O)NCCNC(=O)c1c(C)cc(=O)oc1C	3.85
O=C(NCc1cccc(C(F)(F)F)c1)C1CCCN(c2cnccn2)C1 (centres unmarked)	-61
Fc1ccc(-c2cn(-c3ccccc3)c3[n+]2CCS3)cc1.O.[Br-]	-45.3
CCOc1ccccc1N1CCN(C(=O)c2cc3c(C)cc(C)cc3[nH]2)CC1	-4.74
Cc1cc(C)c(CN2CCC(n3nccc3NC(=O)C3CCOC3)CC2)cc1C (centres unmarked)	-19
COc1ccc(N(C(=O)c2csnn2)C(C(=O)NC2CCCC2)c2ccccc2)cc1 (centres unmarked)	-9.35
CC(=O)Nc1ccc(S(=O)(=O)N2CCC(c3nc4ccccc4[nH]3)CC2)cc1	-18.4
CCn1c2ccccc2c2cc(CN3CCN(Cc4cc(OC)ccc4O)CC3)ccc21.O=C(O)C(=O)O	7.15
Cc1ccc(NC(=O)/C(=C\c2cccc([N+](=O)[O-])c2)NC(=O)c2cccs2)cc1	-1.85
C=CCN1C(=O)/C(=C\c2cccc(OC(=O)c3ccco3)c2)SC1=S	2.37
Cc1cccc(NC(=O)C2CCN(C(=O)[C@@H]3Cc4ccccc4CN3)CC2)c1	-67.2
O=C(c1ccco1)N1CCN(C(=O)c2ccccc2OCc2ccc(Cl)cc2)CC1	-75.9
O=C(Nc1ccc(F)cc1)N1CCN(c2nc3ccccc3s2)CC1	1.48
COc1ccc(C(=O)NCCN2CCN(C(=O)c3ccc(OC)cc3)CC2)cc1	-75.2
O=c1c2ccccc2nnn1Cc1ccc(Br)cc1	8.66
CCOC(=O)C1CCN(C(=O)COC(=O)c2oc3ccc(OC)cc3c2C)CC1	-55.6
CCN1CCN(C(=O)c2ccc(Cl)c(S(=O)(=O)N3CCCCC3)c2)CC1	-69.8
COC(=O)c1cccc(NC(=O)CCNC(=O)c2ccco2)c1	18.8
Cc1ccc(OCC(=O)O/N=C(\N)c2ccccn2)cc1C	-11.3
O=C(NCc1cccnc1)Nc1ccc2c(c1)OCO2	-7.04
O=[N+]([O-])c1ccc(CS(=O)(=O)c2ccc(Cl)cc2)cc1	-9.81

SMILES	hERG current change (%, negative = inhibition) at 10uM [%]
O=C(O)C1CCN(S(=O)(=O)c2ccc(Oc3ccccc3)cc2)CC1	17.8
C#CCOC(=O)c1cc(Cl)c(=O)n(Cc2ccc(Cl)cc2Cl)c1	-18.8
COc1ccccc1CCNC(=O)CNC(=O)Cc1cccc2ccccc12	-1.6
CNC(=O)COc1coc(CN2CCN(C(=O)c3ccco3)CC2)cc1=O	7.13
CCn1c(CCNC(=O)c2ccc(OC)cc2)nnc1SCc1ccc(Cl)cc1Cl	-65.6
CC(C)(CN1CCNCC1)NS(=O)(=O)c1ccc(Cl)cc1	-60.3
CCOC(=O)c1c(N)c2cc([N+](=O)[O-])ccc2n1C	18.1
Cn1c(Cn2c(=O)sc3ccccc32)nnc1SCC(=O)NCc1ccccc1	-0.25
Cc1c(C(=O)O)oc2ccc(S(=O)(=O)NCCC3=CCCCC3)cc12	0.629
CCCc1cc(-n2ccnc2C)n2c(nc3ccccc32)c1C#N	0.616
CC1CCN(CCCNC(=O)c2nn(C)c3c2CS(=O)(=O)c2ccccc2-3)CC1	-23.6
O=C(Cn1cc([N+](=O)[O-])cn1)N1CCN(c2ccccc2)CC1	7.25
COc1ccc(NC(=O)CSc2nnc3n2CCCCC3)cc1	8.17
CNc1nc(NCc2ccccc2)c2ccccc2n1.Cl	-68.1
O=C(NCC1CCCCC1)c1ccc([N+](=O)[O-])cc1	-16
CCn1ncc(/C=N\NC(=O)c2cc(-c3ccc(C)cc3C)nc3ccccc23)c1C	-8.84
Cc1ccc(C(=O)Nc2ccc(N3CCN(C(=O)c4cccs4)CC3)cc2)c(Cl)c1	-5.13
CCOCCCNC(=S)Nc1cc(C)cc(C)c1	11
CC1CCN(S(=O)(=O)c2ccc3c(c2)N(CC(=O)NCCCN(Cc2ccccc2)C(C)C)C(=O)CO3)CC1	-62.5
CCOC(=O)C1(Cc2ccccc2C(F)(F)F)CCN(C(=O)c2cc(C)n(C)n2)CC1	-22.6
CN(C)S(=O)(=O)c1ccc(N2CCCC2)c(C(=O)NNC(=O)c2ccc(F)cc2)c1	15.5
Cc1c(C(=O)NCc2ccco2)cccc1[N+](=O)[O-]	-6.07
CCOc1ccc(N(CC(=O)Nc2ccccc2C(=O)N2CCOCC2)S(=O)(=O)c2ccc(F)cc2)cc1	-30.5

SMILES	hERG current change (%, negative = inhibition) at 10uM [%]
Cc1ccccc1Cn1c(=O)n(CCCC(=O)NCc2ccco2)c(=O)c2ccccc21	-15.5
O=C(CNc1cccc(S(=O)(=O)N2CCCC2)c1)Nc1ccc(C(F)(F)F)cc1	15.1
O=C(CCn1c(=S)oc2ccccc21)N1CCN(c2ccc(F)cc2)CC1	-25.3
CCN(CC)S(=O)(=O)c1ccc(/C=C/C(=O)OCC#N)cc1	-12.4
Cc1ccc(C)c(NC(=O)CN(C)C(=O)c2cccc(S(=O)(=O)N3CCN(Cc4ccccc4)CC3)c2)c1	9.47
Cc1nc(N2CCC(C(N)=O)CC2)c2nnn(Cc3ccccc3)c2n1	16.3
O=C(NCCSCc1ccccc1)c1ccc(Cl)c(S(=O)(=O)N2CCOCC2)c1	-50
N=c1c(C(=O)NC2CCCC2)cc2c(=O)n3ccccc3nc2n1CCN1CCOCC1	-91.9
CC1(C)CC(=O)c2cc(OCC(=O)NCCN3CCOCC3)ccc2O1	22.7
O=[N+]([O-])c1cc(/C=N/O)ccc1Oc1ccccc1Cl	-16
O=C(CS)Nc1ccc2ccccc2c1	20.8
CCC(=O)N/C(N)=N/c1nc2ccccc2o1	-10.3
O=C1CCC(CCC(=O)N2CCCC(C(=O)c3ccc4c5c(cccc35)CC4)C2)=NN1 (centres unmarked)	-54.4
COc1cccc(C(O)c2nc3ccccc3n2C)c1 (centres unmarked)	3.27
COC(=O)c1ccccc1NC(=O)N1CCN(C/C=C/c2ccccc2)CC1	-45.1
COc1ccc(CCN(C)CCCC(C#N)(c2cc(OC)c(OC)c(OC)c2)C(C)C)cc1OC.Cl (centres unmarked)	-64.1
Cc1c(NC(=O)c2cc3nc(-c4ccc(Cl)cc4)cc(C(F)(F)F)n3n2)c(=O)n(-c2ccccc2)n1C	-55.3
O=c1[nH]c(CN2CCOCC2)nc2cc(Cl)ccc12	-10.4
Cc1oc(-c2ccc(Cl)cc2)nc1CS(=O)CC(=O)NCc1ccccn1 (centres unmarked)	-10.7
Cc1nnc(NC(=O)c2ccc(S(=O)(=O)N3CC(C)CC(C)C3)cc2)o1 (centres unmarked)	5.33
